From PubChem
TDP1 cell CPT: qHTS for Inhibitors of human tyrosyl-DNA phosphodiesterase 1 (TDP1): qHTS in cells in presence of CPT. chicken DT40 Tdp1-/-;hTDP1 cells + 20 nM CPT, ATP luminescence, 48 h. Potency, µM (top dose mostly 46.2 µM), hits mostly inhibitors. 420,000 compounds, 12% hits. AID 686979, 2013; note: nearly all actives have a fitted effect of over 55% in size
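Chicken DT40 Tdp1-/- cells complemented with human TDP1, 400 cells/well, exposed to compounds plus 20 nM camptothecin for at least 48 h at 37 C; viability read as ATP content by CellTiter-Glo luminescence.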
HT1080NT lethal: qHTS for induction of synthetic lethality in tumor cells producing 2HG: qHTS for the HT-1080-NT fibrosarcoma cell line; HT-1080-NT fibrosarcoma viability, CellTiter-Glo ATP luminescence, 48 h; Potency, µM (highest dose often 46.1 µM), most hits filed as cytotoxic; 360,000 compounds, 1.6% hits;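 note: NT is the 2HG producing partner of a matched IDH1 knockdown line; nearly all actives have a fitted effect of over 55% in size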
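HT-1080-NT; 750 cells/well; 5% FBS RPMI; 48 h compound, 37 degrees C; CellTiter-Glo luminescence; curve fitting and curve-class assignment.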
DT40 TDP1 no CPT: qHTS for Inhibitors of human tyrosyl-DNA phosphodiesterase 1 (TDP1): qHTS in cells in absence of CPT; DT40 Tdp1-/- hTDP1 cells, no CPT, ATP luminescence, 48 h; Potency, µM (titrated, usually from 46.2 µM), most hits filed as inhibitors; 420,000 compounds, 15% hits; note: nearly all actives have a fitted effect of over 55% in size
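Camptothecin absent (DMSO only). Human TDP1-complemented DT40 knockout cells, 400 cells/well, 37 °C for minimum 48 hr; ATP measured via CellTiter-Glo, 30 min dark incubation, luminescence.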
IL1B secr inh: qHTS for Inhibitors of Inflammasome Signaling: IL-1-beta AlphaLISA Primary Screen. 360,000 compounds, 4.7% hits. activity change, % at 57.5 µM. AID 743279, 2014. THP-1 LPS/ATP IL-1B secretion, AlphaLISA, 16 h; hits give low values; in the data active = activity change below about -50%; inconclusive = mostly about -30% to -49%
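THP-1 cells pretreated 1 hr with compounds (up to 57.5 uM final), then stimulated with LPS (250 ng/mL final) plus ATP (1.25 mM final); secreted IL-1B measured by AlphaLISA after 16 hr, decreased signal indicating inhibition.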
HT1080 IDH1KD tx: qHTS for induction of synthetic lethality in tumor cells producing 2HG: qHTS for the HT-1080-IDH1KD cell line. HT-1080 IDH1 knockdown viability, ATP luminescence, 48 h. Potency, µM (doses to about 46.1 µM), actives largely listed as cytotoxic. 360,000 compounds, 2% hits. AID 686971, 2013
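Using the IDH1-knockdown HT-1080 line run in the same batch and compound series as the NT line, viability after 48 h at 37 °C was determined by CellTiter-Glo luminescence and expressed as % activity.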
A number is an active result; - = inactive; ? = inconclusive; . = no result given; [ ] = dose if it differs, or a comment. This is a sample that favours compounds with a hit; in the whole collection about 19% have one here. Unless noted, calls come from the whole dose curve; as a rule, active = well fitted curve in the direction sought with a large enough effect; inconclusive = small, poorly fitted or top-dose-only effect, or another doubt; inactive = no such curve, though single readings can be large; an effect the other way counts as inactive or inconclusive.

SMILES	TDP1 cell CPT	HT1080NT lethal	DT40 TDP1 no CPT	IL1B secr inh	HT1080 IDH1KD tx
CCc1nc2c(OCc3ccc(C(F)(F)F)cc3)cccn2c1N(C)C(=O)c1ccco1	?	-	?	-	-
CCOC(=O)C1=C(CCl)NC(=O)NC1c1ccc2c(c1)OCO2 (stereo not given)	14.6µM	?	2.59µM	-99.9	?
CSc1ccc(C(=O)C2CCCN(C(=O)c3cc4cc(F)ccc4[nH]3)C2)cc1 (stereo not given)	18µM	-	18µM	-63	-
CCOc1ccc(/C=C/c2ccnc3ccccc23)cc1OCC	10µM	.	11.2µM	.	.
O=C(Cc1ccccc1)Nc1cccc([N+](=O)[O-])c1	-	-	-	-	-
Cc1ccc(C)c(NS(=O)(=O)c2cc(C(=O)Nc3cccc(N(C)S(C)(=O)=O)c3)ccc2C)c1	?	?	?	-	?
CCN(CC)CC(=O)Nc1ccc(-c2ccc(NC(=O)CN(CC)CC)c(OC)c2)cc1OC	13µM	?	9.2µM	-	?
Cn1cc(S(=O)(=O)N2CCCC2)cc1C(=O)NCc1ccccc1Cl	16µM	-	-	-	-
C=CCC[C@H](CCCCC)OC(=O)/C=C/[C@@H](O)[C@H](O)C[C@@H](O)CC=C	18µM	-	18µM	-	?
Cc1ccc(CN2CCC(C)(Oc3cccc(Cl)c3)C2)cc1 (stereo not given)	29µM	-	?	-	-
CC(C(=O)Nc1cccnc1)N1C(=O)c2ccccc2C1=O (stereo not given)	-	-	-	-	-
CCC1CO/C(=C(\C(Cl)=C(Cl)Cl)[N+](=O)[O-])N1 (stereo not given)	-	-	-	-61	-
Cn1cnc2cc(NCc3ccccc3O)ccc21	-	-	-	-	-
CCN(CC)Cc1c(C(=O)N/N=C/c2ccccn2)nnn1-c1nonc1N	-	-	-	-	-
COc1cccc(-c2cc(C(=O)NCc3ccccc3)no2)c1	-	.	-	.	.
COc1ccc(OC)c(C(=O)CSc2ncc3c(n2)-c2ccccc2N(Cc2ccccc2C)S3(=O)=O)c1	18µM	.	?	.	.
CC(=O)Nc1ccc(NC(=O)Nc2ccccc2)cc1	-	-	-	-	-
Cc1cccc(S(=O)(=O)c2cn(C)c3cc(N4CCN(c5ccccc5)CC4)c(F)cc3c2=O)c1	-	.	-	.	.
CCOc1ccc(NC(=S)NCCCc2ccccc2)cc1	?	-	?	-	-
CC(C)c1cc(C(C)C)c(S(=O)(=O)N2c3ccccc3[C@@]3(Br)C[C@H]4C(=O)N[C@@H](Cc5ccccc5)C(=O)N4[C@@H]23)c(C(C)C)c1	12µM	-	12µM	-	-
CCn1c(C)c(C)c2cc(C(=O)NCc3ccc(OC(C)C)cc3)ccc21	?	.	-	.	.
COc1ccc(CCNC(=O)c2cc(-c3ccc(C)c(C)c3)nc3ccccc23)cc1OC	10µM	.	-	.	.
CCOc1cc(C)nc(NCc2ccccc2)n1	23µM	-	21µM	-	?
Cc1cc(NC(=O)COn2nnc3ccc(S(C)(=O)=O)cc32)ccc1Br	?	-	16.4µM	-	-
Cc1cccc(N(C)S(=O)(=O)c2c[nH]c3ccc([N+](=O)[O-])cc23)c1	?	?	?	-	?
CCN(Cc1ccccc1)C(=O)CN1C(=O)COc2ccc(S(=O)(=O)N(CC)CC)cc21	23µM	.	?	.	.
CCCCC(=O)Nc1ccc(C(=O)c2ccccc2)cc1	-	-	?	-60.3	-
COc1cccc(Oc2nc(-c3ccncc3)nc3ccccc23)c1	14.6µM	-	?	?	-
